Screens (PubChem)
Shown are actives, neighbours in structure and some others; about 6.5% of the full set was active somewhere.
VACV Venus inh = vaccinia inhibition (Venus reporter); hit rate 0.46% among 330,000; AID 720580; Potency, µM (titrated, usually from 36.5 µM), without a hit: top-dose activity change, negative = inhibition, hits mostly inhibitors; Vaccinia virus Venus reporter expression, fluorescence; calls by dose curve; tested in A549 cells; note: potency is the fitted concentration of half-maximal effect; nearly all actives have a fitted effect of over 30% in size
FMDV inh = antivirals against foot and mouth disease virus; FMDV antiviral cell-based qHTS; Potency, µM (doses to about 57.9 µM), for inactives: at the highest dose activity change, negative = inhibition, hits mostly inhibitors; hit rate 1.2% among 410,000; AID 1159524; calls by dose curve; tested in HEK293T cells; note: read-out not given here; potency is the fitted concentration of half-maximal effect; nearly all actives have a fitted effect of over 45% in size
HCMV antiviral = blocks human cytomegalovirus replication | HFF cells, HCMV-luciferase reporter, 72 h; active compounds read low | activity change, negative = inhibition, % at 57.5 µM | hit rate 4.5% among 410,000 | AID 1259415; in the data active = activity change below about -60%; inconclusive = no clear call, values can overlap the other calls; inactive = above about -39%
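Two-dose cell screen: HFF monolayers treated with compounds and infected with luciferase-expressing HCMV at 1 PFU/cell, 72 h at 37C, then lysed for luciferase measurement.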
VACV mCherry inh = vaccinia inhibition (mCherry reporter); Vaccinia virus mCherry reporter infection, fluorescence; Potency, µM (titrated, usually from 36.5 µM), without a hit: at the top dose activity change, negative = inhibition, actives largely listed as inhibitors; hit rate 0.63% among 310,000; AID 720579; calls by dose curve; tested in A549 cells; note: potency is the fitted concentration of half-maximal effect; nearly all actives have a fitted effect of over 35% in size
Lassa entry inh = inhibitors of Lassa virus binding or cell entry; Lassa virus pseudotype entry inhibition, cell reporter; Potency, µM (top dose mostly 37.9 µM), for inactives: at the top dose activity change, negative = inhibition, actives largely listed as inhibitors; hit rate 1.2% among 300,000; AID 540256; calls by dose curve; tested in HEK293 cells; note: potency is the fitted concentration of half-maximal effect; nearly all actives have a fitted effect of over 50% in size
MARV entry inh = inhibitors of Marburg virus binding or cell entry. Marburg virus pseudotyped entry inhibition, cell reporter. hit rate 1.8% among 300,000. Potency, µM (titrated, usually from 37.8 µM), for inactives: top-dose activity change, negative = inhibition, most hits filed as inhibitors; calls by dose curve; tested in HEK293 cells; note: potency is the fitted concentration of half-maximal effect
Active calls of the source: *; i = inactive; ? = inconclusive; . = no result given; [ ] = another dose, or the depositor's remark. % is set by controls: 0 for no effect and ±100 for the full control effect.

SMILES	VACV Venus inh	FMDV inh	HCMV antiviral	VACV mCherry inh	Lassa entry inh	MARV entry inh
CCCCn1nc(C(=O)NCC(c2cccs2)N2CCOCC2)c2ccccc2c1=O (centres undefined)	.	31.6µM*	?	.	.	.
C/C(=N/NC(=O)c1cccs1)c1c(C)[nH]n(-c2nc3ccccc3s2)c1=O	.	-14.6%	39.9	.	?	4.61µM*
CC1=C(Nc2ccc(C(=O)O)cc2)C(=O)c2ccccc2C1=O	.	8.8%	75.7	.	.	.
NC(=S)Nc1cccc2cccnc12	-16.2%	-10.4%	-78.6*	.	1.0%	19.2%
O=C(CNC(=O)C1CC1)Nc1ccc(F)c(F)c1F	-4.8%	10.0%	43.8	-1.3%	28.8%[46.1 µM]	2.8%[46.1 µM]
CCOc1ccccc1CNc1ncnc2onc(-c3ccc(F)cc3)c12	-5.1%	?	-9.0	-0.5%	23.2%[46.1 µM]	.
c1ccc(CSc2nc3ccccc3[nH]2)cc1	-2.1%	17.2%	57.5	-13.3%	?	?
O=C(c1ccc2c(=O)n(Cc3ccc(Cl)cc3)c(=S)[nH]c2c1)N1CCOCC1	-17.9%	?	-65.0*	-4.3%	?	-16.0%[46.1 µM]
CC(CCc1ccccc1)NCC(O)COc1ccccc1 (centres undefined)	.	-5.3%	-25.7	.	2.6%	?
O=C1[C@H]2[C@@H]3[C@@H](O)[C@H](O)CC(=NOCc4ccccc4)[C@@H]3CC[C@H]2C(=O)N1Cc1ccc2c(c1)OCO2	.	.	.	.	?	-17.5%[14.2 µM]
O=[N+]([O-])c1cnc(Sc2ccncn2)s1	.	39.8µM*	-99.3*	.	.	.
Cc1ccc(C2=NN(C(=O)CNCCO)C(c3cccs3)C2)cc1 (centres undefined)	.	45.0%	-5.3	.	.	.
COc1ccc(N(C(=O)c2ccco2)C(C(=O)NC2CCCCC2)c2cccs2)cc1OC (centres undefined)	-11.4%	14.3%	-2.1	.	?	-3.1%
Cn1ncc(Cl)c(Oc2ccc(Cl)cc2)c1=O	?	-8.6%	59.1	?	?	?
CCS(=O)(=O)c1nc(S(=O)(=O)c2ccc(Cl)cc2)c(N2CCN(CCO)CC2)s1	.	-4.7%	-66.0*	.	.	.
CO[C@H]1C[C@@H]2CC[C@@H](C)[C@@](O)(O2)C(=O)C(=O)N2CCCC[C@H]2C(=O)OC([C@H](C)C[C@@H]2CC[C@@H](O)[C@H](OC)C2)CC(=O)[C@H](C)/C=C(\C)[C@@H](O)[C@@H](OC)C(=O)[C@H](C)C[C@H](C)/C=C/C=C/C=C/1C (some centres undefined)	-24.0%	-20.0%	.	-26.0%	.	.
Cc1ccc(/C=N/Nc2ccc(C(=O)O)cc2)s1	3.9%	6.31µM*	-73.3*	-4.1%	1.12µM*	?
CC1(C(=O)N2CCC(CO)(Cc3cccc(C(F)(F)F)c3)CC2)CC1	.	?	-9.9	.	.	.
O=S(=O)(NCc1nc(N2CCCC2)c2cc(Cl)ccc2n1)c1ccccc1OC(F)(F)F	-14.9%	-4.9%	.	-14.3%	.	.
O=C(/C=C/c1ccc(Cl)cc1)c1ccc([N+](=O)[O-])o1	10µM*	?	-77.6*	8.91µM*	.	.
CCN(CC)c1nc(OCCNC(=O)Nc2ccccc2)nc(N(CC)CC)n1	11.2µM*	0.0%	-31.9	.	?	?
Cc1ccccc1NC(=O)c1ccc2nc(Cc3ccccc3)oc2c1	-10.8%	3.5%	-30.5	-11.3%	-8.7%[46.1 µM]	.
CN(C)S(=O)(=O)N1CCN(CC(=O)Nc2ccc(F)cc2)CC1	.	14.7%	23.1	.	.	.
COc1ccc(C=CN(CCc2ccc(OC)c(OC)c2)C(=O)c2ccccn2)cc1	.	.	.	.	.	-10.7%[14.2 µM]
Cc1cc(C(=O)CCl)c(C)n1CCc1ccc(F)cc1	-2.4%	28.2µM*	-83.5*	-8.3%	?	?
CSc1ccc(/C=C(/Sc2nnc(-c3ccccc3)o2)C(=O)O)cc1	-17.4%	11.4%	-68.6*	-26.7%	-27.1%	-5.8%[46.1 µM]
COc1ccc(CCN2C(=O)c3[nH]nc(-c4ccccc4O)c3C2c2cccc(Cl)c2)cc1 (centres undefined)	?	-13.4%	?	2.2%[1.46 µM]	?	?
O=C(Nc1cccnc1)c1ccc(COc2ccccc2Br)cc1	.	-29.6%	-25.4	.	.	2.3%
C/C(=C\c1ccccc1)C(=O)NCCN1CCOCC1	1.2%	5.4%	-5.9	-13.7%	.	.
O=C(Cc1ccccc1)N/N=C/c1ccc2c(c1)OCO2	0.5%	71.6%	45.2	-1.4%	?	0.4%[46.1 µM]
